The values that follow come from PubChem BioAssay (EPA / NIEHS).

Holding throughout (conditions): mRNA level, 48 h; actives raise or lower the signal
Read-out in assay [1]: matrix metalloproteinase-10 (MMP10), MMP10 (gene 4319)
Nature of the assay: LTEA_HepaRG_MMP10: Life Technologies and Expression Analysis (LTEA) Assay for matrix metalloproteinase-10 (MMP10) using HepaRG (AID 2283517). The essentials: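 In differentiated HepaRG cultures kept in 0.5% DMSO, test chemicals act for 48 h over an eight-point range with a top dose of 100 uM. Expression is then quantified by TaqMan RT-PCR against ACTB, GAPDH and POLR2A.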

Read-out in assay [2]: MYC, MYC (gene 4609)
Kind of assay: LTEA_HepaRG_MYC: Life Technologies and Expression Analysis (LTEA) Assay for MYC using HepaRG (AID 2283518). The gist of the method: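 Expression changes were scored by TaqMan qRT-PCR with ACTB, GAPDH and POLR2A normalization. Cultures in serum-free induction medium received duplicate 8-point concentration series, highest 100 uM, for 48 h; DMSO (0.5%) served as baseline.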

Read-out in assay [3]: matrix metalloproteinase-3 (MMP3), MMP3 (gene 4314)
Nature of the assay: LTEA_HepaRG_MMP3: Life Technologies and Expression Analysis (LTEA) Assay for matrix metalloproteinase-3 (MMP3) using HepaRG (AID 2283519). The essentials:
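Human liver HepaRG cultures received chemicals (top concentration 100 uM, 0.5% DMSO) for 48 h in duplicate. MMP3 mRNA induction or loss was then assessed via TaqMan qRT-PCR with housekeeping-gene normalisation.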

Read-out in assay [4]: Paternally Expressed 10 (PEG10), PEG10 (gene 23089)
Kind of assay: LTEA_HepaRG_PEG10: Life Technologies and Expression Analysis (LTEA) Assay for Paternally Expressed 10 (PEG10) using HepaRG (AID 2283520).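 On AC50: differentiated HepaRG human liver cells in serum-free induction medium with 0.5% DMSO; PEG10 transcript by qRT-PCR normalised to ACTB GAPDH and POLR2A.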 The essentials:
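qRT-PCR read-out: PEG10 mRNA normalised to three housekeeping genes, fitted bidirectionally against 0.5% DMSO vehicle. HepaRG cells received test chemicals for 48 h in serum-free induction medium, 8 points, top 100 uM, half-log steps.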

Read-out in assay [5]: Nuclear factor NF-kappa-B p105 subunit (Homo sapiens) (UniProt P19838)
Nature of the assay: LTEA_HepaRG_NFKB1: Life Technologies and Expression Analysis (LTEA) Assay for Nuclear Factor Kappa B Subunit 1 (NFKB1) using HepaRG (AID 2283521).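 On outcome: differentiated human HepaRG liver cells in serum-free induction medium; TaqMan qRT-PCR transcript normalised to ACTB GAPDH and POLR2A housekeeping genes.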 The gist of the method: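 HepaRG, 48 h exposure; 8-pt half-log series from 100 uM in 0.5% DMSO; duplicates. Readout: NFKB1 mRNA by qRT-PCR (Fluidigm arrays), housekeeping-normalized. Gain/loss fit vs DMSO baseline.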

Read-out in assay [6]: Protein phosphatase 2A (PPP2R4), PTPA (gene 5524)
Kind of assay: LTEA_HepaRG_PPP2R4: Life Technologies and Expression Analysis (LTEA) Assay for Protein phosphatase 2A (PPP2R4) using HepaRG (AID 2283522). The gist of the method: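 HepaRG, 48 h exposure, 8-pt half-log series from 100 uM, 0.5% DMSO vehicle, duplicates. Readout: PPP2R4 mRNA, Fluidigm qRT-PCR, housekeeping-normalized. Bidirectional curve fit vs DMSO baseline.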

Read-out in assay [7]: Phosphatase and tensin (PTEN), PTEN (gene 5728)
Nature of the assay: LTEA_HepaRG_PTEN: Life Technologies and Expression Analysis (LTEA) Assay for Phosphatase and tensin (PTEN) using HepaRG (AID 2283523). The gist of the method:
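Expression of PTEN is quantified in the human liver line HepaRG following two days of dosing (top concentration 100 uM, half-log dilutions, 0.5% DMSO). Values derive from bidirectional curve fitting relative to DMSO controls.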

Read-out in assay [8]: solute carrier (SLC22A1), SLC22A1 (gene 6580)
Nature of the assay: LTEA_HepaRG_SLC22A1: Life Technologies and Expression Analysis (LTEA) Assay for solute carrier (SLC22A1) using HepaRG (AID 2283524).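 On AC50: differentiated human HepaRG liver cells in serum-free induction medium; TaqMan qRT-PCR normalized to ACTB GAPDH and POLR2A housekeeping genes.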 The essentials: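 Transcript induction or suppression of SLC22A1 in human HepaRG cultures is scored after 48 h chemical treatment, with DMSO (0.5%) as baseline for bidirectional fitting. Concentrations span eight half-log points topping at 100 uM.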

Read-out in assay [9]: Pyruvate Dehydrogenase Kinase 4 (PDK4), PDK4 (gene 5166)
Nature of the assay: LTEA_HepaRG_PDK4: Life Technologies and Expression Analysis (LTEA) Assay for Pyruvate Dehydrogenase Kinase 4 (PDK4) using HepaRG (AID 2283525). The essentials: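 Eight-point, half-log concentration series (max 100 uM, 0.5% DMSO) applied to differentiated HepaRG cells for 48 h in duplicate. Endpoint: PDK4 mRNA induction or repression by qRT-PCR against DMSO baseline.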

Read-out in assay [10]: NAD(P)H dehydrogenase [quinone] 1 (NQO1), NQO1 (gene 1728)
Kind of assay: LTEA_HepaRG_NQO1: Life Technologies and Expression Analysis (LTEA) Assay for NAD(P)H dehydrogenase [quinone] 1 (NQO1) using HepaRG (AID 2283526). The gist of the method: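 qRT-PCR read-out (Fluidigm TaqMan), normalized to three housekeeping genes, after 48 h chemical exposure of HepaRG cells. Concentrations: eight points, top 100 uM, half-log steps, 0.5% DMSO vehicle. Gain or loss of signal fitted relative to DMSO.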

Read-out in assay [11]: Nuclear factor erythroid 2-related factor 2 (Homo sapiens) (UniProt Q16236)
Kind of assay: LTEA_HepaRG_NFE2L2: Life Technologies and Expression Analysis (LTEA) Assay for Nuclear factor erythroid 2-related factor 2 (NFE2L2) Transcription Factor using HepaRG (AID 2283527).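 On outcome: TaqMan qRT-PCR transcript level normalised to ACTB GAPDH and POLR2A housekeeping genes.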 The gist of the method: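 Human liver HepaRG line treated in duplicate for 48 h with an eight-point series topping at 100 uM. Gene expression of NFE2L2 by qRT-PCR, bidirectionally fitted against the vehicle control.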

Read-out in assay [12]: succinate dehydrogenase complex iron sulfur subunit B (SDHB), SDHB (gene 6390)
Nature of the assay: LTEA_HepaRG_SDHB: Life Technologies and Expression Analysis (LTEA) Assay for succinate dehydrogenase complex iron sulfur subunit B (SDHB) using HepaRG (AID 2283528). The essentials:
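Readout is SDHB transcript level by qRT-PCR, normalised to three housekeeping genes and fitted bidirectionally against 0.5% DMSO vehicle. Human HepaRG cells were treated for 48 h at up to 100 uM.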

Read-out in assay [13]: Signal transducer and activator of transcription 3 (Homo sapiens) (UniProt P40763)
Kind of assay: LTEA_HepaRG_STAT3: Life Technologies and Expression Analysis (LTEA) Assay for Signal transducer and activator of transcription (STAT3) using HepaRG (AID 2283529). The gist of the method:
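In this transcriptional endpoint, HepaRG cultures receive test chemicals at up to 100 uM for 48 h, tested in duplicate. STAT3 mRNA is normalized to ACTB, GAPDH and POLR2A.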

Read-out in assay [14]: solute carrier (SLCO1B1), SLCO1B1 (gene 10599)
Nature of the assay: LTEA_HepaRG_SLCO1B1: Life Technologies and Expression Analysis (LTEA) Assay for solute carrier (SLCO1B1) using HepaRG (AID 2283530). The gist of the method:
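Human HepaRG cultures treated for 48 h with an eight-concentration half-log series topping at 100 uM; SLCO1B1 measured by qRT-PCR and fitted bidirectionally relative to DMSO.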

Read-out in assay [15]: sulfotransferase 2A1 (SULT2A1), SULT2A1 (gene 6822)
Nature of the assay: LTEA_HepaRG_SULT2A1: Life Technologies and Expression Analysis (LTEA) Assay for sulfotransferase 2A1 (SULT2A1) using HepaRG (AID 2283531). The gist of the method:
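Gene-expression endpoint in a human liver cell line: SULT2A1 mRNA change after 48 h chemical treatment, curves fitted in both directions relative to 0.5% DMSO vehicle. Concentrations spanned eight half-log steps from 100 uM.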

Read-out in assay [16]: Transforming Growth Factor (TGFA), TGFA (gene 7039)
Kind of assay: LTEA_HepaRG_TGFA: Life Technologies and Expression Analysis (LTEA) Assay for Transforming Growth Factor (TGFA) using HepaRG (AID 2283532). The essentials:
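Gene expression of TGFA was quantified by qRT-PCR after human HepaRG cells were treated for 48 h with test chemicals (eight concentrations, highest 100 uM, 0.5% DMSO). Activity in either direction was fitted relative to DMSO.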

Read-out in assay [17]: Transforming Growth Factor (TGFB1), TGFB1 (gene 7040)
Nature of the assay: LTEA_HepaRG_TGFB1: Life Technologies and Expression Analysis (LTEA) Assay for Transforming Growth Factor (TGFB1) Transporter using HepaRG (AID 2283533). The essentials: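 Eight-point concentration-response (max 100 uM, half-log) in HepaRG under serum-free induction conditions, 48 h. TGFB1 mRNA by qRT-PCR, housekeeping-normalized.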

Read-out in assay [18]: TIMP1, TIMP1 (gene 7076)
Nature of the assay: LTEA_HepaRG_TIMP1: Life Technologies and Expression Analysis (LTEA) Assay for TIMP1 using HepaRG (AID 2283534).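 On outcome: TaqMan qRT-PCR signal normalized to ACTB GAPDH and POLR2A housekeeping genes.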 The essentials:
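TIMP1 induction or repression in HepaRG cells after 48 h chemical exposure (eight concentrations, highest 100 uM), assessed by normalized qRT-PCR with bidirectional fitting to DMSO controls.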

Read-out in assay [19]: Tumor necrosis factor receptor 1 (TNFRSF1A), TNFRSF1A (gene 7132)
Kind of assay: LTEA_HepaRG_TNFRSF1A: Life Technologies and Expression Analysis (LTEA) Assay for Tumor necrosis factor receptor 1 (TNFRSF1A) using HepaRG (AID 2283535). The essentials: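 Assay uses 48 h chemical treatment of differentiated HepaRG monolayers, tested in duplicate at eight concentrations from 100 uM downward in 0.5% DMSO. mRNA is normalized to ACTB, GAPDH and POLR2A, with induction or suppression fitted relative to vehicle.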

Read-out in assay [20]: Thyroid Hormone Responsive (THRSP), THRSP (gene 7069)
Kind of assay: LTEA_HepaRG_THRSP: Life Technologies and Expression Analysis (LTEA) Assay for Thyroid Hormone Responsive (THRSP) using HepaRG (AID 2283536). The essentials:
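Cell model: human HepaRG, approx. 100,000 cells/well, 0.5% DMSO vehicle. Exposure lasts 48 h; phenobarbital 1 mM serves as induction positive control. Gene expression is measured by qRT-PCR against three endogenous control genes.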

In general, AC50 refers to the midpoint of the concentration-response curve, whichever way the signal moves.

Active and inactive are the calls of the source. How the source made its calls: active means hit-call score of the fitted dose curve at least 0.9, where 1 is the maximum; inactive means score below 0.9.

Nuclear factor NF-kappa-B p105 subunit (Homo sapiens), sequence (P19838 whole entry, looked up): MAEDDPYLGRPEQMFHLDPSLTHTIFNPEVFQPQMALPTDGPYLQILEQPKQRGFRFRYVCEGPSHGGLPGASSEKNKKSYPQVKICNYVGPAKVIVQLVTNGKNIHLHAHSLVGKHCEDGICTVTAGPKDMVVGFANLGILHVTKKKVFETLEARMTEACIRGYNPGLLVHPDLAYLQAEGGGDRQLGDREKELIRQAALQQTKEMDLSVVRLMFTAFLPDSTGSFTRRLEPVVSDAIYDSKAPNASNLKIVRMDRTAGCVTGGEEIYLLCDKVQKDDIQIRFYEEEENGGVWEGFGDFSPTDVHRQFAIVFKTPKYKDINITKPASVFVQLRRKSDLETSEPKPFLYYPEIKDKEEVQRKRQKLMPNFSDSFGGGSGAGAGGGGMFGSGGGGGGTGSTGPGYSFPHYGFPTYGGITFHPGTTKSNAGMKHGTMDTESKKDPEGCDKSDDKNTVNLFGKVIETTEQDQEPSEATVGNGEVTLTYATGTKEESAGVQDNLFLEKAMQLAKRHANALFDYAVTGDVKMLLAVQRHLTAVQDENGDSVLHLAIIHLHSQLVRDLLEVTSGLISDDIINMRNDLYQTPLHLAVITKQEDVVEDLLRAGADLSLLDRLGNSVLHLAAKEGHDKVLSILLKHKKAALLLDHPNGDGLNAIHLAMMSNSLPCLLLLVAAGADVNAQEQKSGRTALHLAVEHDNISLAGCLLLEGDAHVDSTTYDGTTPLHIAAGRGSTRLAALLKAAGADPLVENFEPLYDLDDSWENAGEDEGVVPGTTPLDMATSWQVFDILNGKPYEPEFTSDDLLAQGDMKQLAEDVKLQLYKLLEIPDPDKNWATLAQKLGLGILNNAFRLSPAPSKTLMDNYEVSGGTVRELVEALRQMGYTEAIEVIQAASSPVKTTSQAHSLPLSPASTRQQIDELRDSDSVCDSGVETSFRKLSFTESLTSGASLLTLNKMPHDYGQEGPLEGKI
Signal transducer and activator of transcription 3 (Homo sapiens), sequence (P40763 whole entry, looked up): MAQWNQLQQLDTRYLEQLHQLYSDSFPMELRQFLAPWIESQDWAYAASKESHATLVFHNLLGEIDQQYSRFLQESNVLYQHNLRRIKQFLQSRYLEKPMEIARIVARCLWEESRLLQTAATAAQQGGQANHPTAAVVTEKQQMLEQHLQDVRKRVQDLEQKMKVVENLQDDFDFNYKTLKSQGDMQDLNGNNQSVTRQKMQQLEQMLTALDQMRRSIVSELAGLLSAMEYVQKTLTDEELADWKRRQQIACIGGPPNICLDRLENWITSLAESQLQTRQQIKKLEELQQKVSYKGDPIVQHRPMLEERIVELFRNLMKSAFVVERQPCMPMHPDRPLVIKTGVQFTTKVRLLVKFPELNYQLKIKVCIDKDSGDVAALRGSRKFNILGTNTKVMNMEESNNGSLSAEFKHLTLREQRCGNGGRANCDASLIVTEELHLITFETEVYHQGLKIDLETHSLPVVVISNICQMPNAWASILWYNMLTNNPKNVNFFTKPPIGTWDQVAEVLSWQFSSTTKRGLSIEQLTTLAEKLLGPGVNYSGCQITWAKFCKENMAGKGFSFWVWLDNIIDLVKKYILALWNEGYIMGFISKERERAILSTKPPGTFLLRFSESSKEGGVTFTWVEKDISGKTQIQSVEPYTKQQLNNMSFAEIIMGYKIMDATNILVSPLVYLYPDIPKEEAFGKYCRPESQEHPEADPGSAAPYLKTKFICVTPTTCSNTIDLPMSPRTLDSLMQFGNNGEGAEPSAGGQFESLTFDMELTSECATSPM
Nuclear factor erythroid 2-related factor 2 (Homo sapiens), sequence (Q16236 whole entry, looked up): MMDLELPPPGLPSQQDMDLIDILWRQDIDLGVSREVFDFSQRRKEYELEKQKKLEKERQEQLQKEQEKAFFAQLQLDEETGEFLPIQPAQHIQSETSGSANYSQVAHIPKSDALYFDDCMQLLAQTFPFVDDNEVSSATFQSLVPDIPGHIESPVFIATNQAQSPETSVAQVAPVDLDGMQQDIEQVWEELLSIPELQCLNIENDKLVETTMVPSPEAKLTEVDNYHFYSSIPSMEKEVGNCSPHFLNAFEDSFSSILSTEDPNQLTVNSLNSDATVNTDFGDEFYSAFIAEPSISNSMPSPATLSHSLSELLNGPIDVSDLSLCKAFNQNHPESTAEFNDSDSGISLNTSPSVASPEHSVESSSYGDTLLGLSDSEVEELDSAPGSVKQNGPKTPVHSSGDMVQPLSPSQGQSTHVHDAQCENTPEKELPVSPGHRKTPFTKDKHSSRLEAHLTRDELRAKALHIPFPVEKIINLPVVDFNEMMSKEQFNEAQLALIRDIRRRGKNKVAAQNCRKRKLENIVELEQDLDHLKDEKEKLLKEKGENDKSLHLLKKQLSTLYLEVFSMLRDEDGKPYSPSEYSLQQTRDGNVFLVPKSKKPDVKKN

On to `CCNc1cccc(C)c1`, for which the compound was classed as inactive in assay [1], in [2], in [3], in assay [4], in assay [5] and in assay [6]. The compound was called inactive in assay [7], in [8], in [9], in [10], in assay [11] and in [12]. The compound was classed as inactive in [13], in [14], in assay [15], in assay [16], in assay [17] and in assay [18]. Moreover, the call in assay [19] and in assay [20] was inactive.

Turning to `COCCOCCOC`, the outcome in assay [1], in [3], in assay [4], in [8], in [9] and in assay [13] was inactive. The compound was called inactive in assay [14], in [15], in assay [17], in assay [18], in assay [19] and in assay [20]. The AC50 in assay [2] was 0.966 µM (active); in assay [5] it was 2.8 µM (active); in [6] it was 9.92 µM (active); in assay [7], 0.243 µM (active); in [10], 0.315 µM (active); in assay [11], 9.92 µM (active). Besides, the results for the AC50 in [12] and in assay [16] were 10.9 µM (active) and 1.21 µM (active), respectively.

Regarding `CC(C)(C)c1cc(O)c(C(C)(C)C)cc1O`, the AC50 is 93.6 µM (active) in assay [1]; 50 µM (active) in [3]; 32.5 µM (active) in [4]; 87.6 µM (active) in assay [7]; 76.8 µM (active) in [8]; 80.6 µM (active) in assay [10]. Further, the AC50 was 79.1 µM (active) in assay [14]; 90.9 µM (active) in assay [15]; 50 µM (active) in [18]; 78.3 µM (active) in assay [19]; 78.9 µM (active) in assay [20]. Moreover, the outcome in [2], in [5], in assay [6], in assay [9], in assay [11] and in [12] was inactive. Also, the call in [13], in assay [16] and in [17] was inactive.

On to `CCOC(=O)C(C)(C)Oc1ccc(Cl)cc1`, for which the compound was classed as inactive in assay [1], in assay [2], in [3], in assay [4], in assay [5] and in assay [6]. In addition, the outcome in [7], in [8], in assay [10], in assay [11], in [12] and in assay [13] was inactive. The call in assay [14], in assay [15], in [16], in assay [17], in assay [18] and in [19] was inactive. In assay [20], the outcome was inactive. Besides, the AC50 in assay [9] is 24.6 µM (active).

Consider `Cc1nc(-c2ccc3c(c2)CCN(CCC2CCC(NC(=O)/C=C/c4ccc(F)cc4)CC2)CC3)no1` (stereo not given), for which the compound was called inactive in assay [1], in assay [2], in assay [3], in assay [4], in assay [5] and in assay [6]. Besides, the compound was classed as inactive in [7], in [8], in assay [9], in [10], in assay [11] and in assay [12]. Besides, the outcome in assay [13], in assay [14], in [15], in assay [16], in assay [17] and in [18] was inactive. For the same compound, the call in [19] and in assay [20] was inactive.

Turning to `Nc1ccccc1N`, the result in [1], in assay [5], in [10], in assay [11], in assay [13] and in [18] was inactive. In addition, the half-maximal activity concentration (AC50) is 7.08 µM (active) in assay [2]; 81.8 µM (active) in [3]; 64.8 µM (active) in assay [4]; 77.5 µM (active) in assay [6]; 67.4 µM (active) in assay [7]; 62.4 µM (active) in assay [8]. The concentration at half-maximal activity (AC50) in [9] was 81.8 µM (active); in assay [12] it was 85.1 µM (active); in [14] it was 69.5 µM (active); in [15], 85.9 µM (active); in assay [16], 50 µM (active); in [17], 29.6 µM (active). Further, the AC50 in assay [19] and in assay [20] was 50 µM (active) throughout.
